According to PubChem BioAssay (Tox21):
Inconclusive results are not listed. A call without a number means that no potency is given here. A number with no mark means an inactive call. Active and inactive are the calls of the source. The call rests on the fitted dose curve; in most records, active means well fitted curve in the direction sought with a large enough effect in the repeat runs; inconclusive means weak or mixed curves; inactive means no such curve, though single readings can be large; an effect the other way counts as inactive or inconclusive.

Experiments:
[1] = biological target: Nuclear receptor subfamily 1 group I member 2 (Homo sapiens) (UniProt O75469); experiment: Human pregnane X receptor (PXR) small molecule agonists, qHTS assay (AID 1346982); further: nearly all actives have a fitted effect of over 35% in size; further: potency means the concentration at half of the fitted maximal effect
In short: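 Reporter HepG2 cells expressing PXR-Luc are cultured in charcoal-stripped FBS (5%), treated with compounds for 24 hr at 37 C, and assayed by ONE-Glo luminescence after 30 min at room temperature.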

[2] = biological target: Cytochrome P450 2D6 (Homo sapiens) (UniProt P10635); experiment: Cytochrome P450 Family 2 Subfamily D Member 6 (CYP2D6) small molecule antagonists: luciferase reporter qHTS assay (AID 1671196); further: nearly all actives have a fitted effect of over 50% in size; further: potency means the concentration at half of the fitted maximal effect
In short: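 Test chemicals meet CYP2D6 plus proluciferin substrate (10 min, RT); NADPH regenerating solution then drives turnover for 1 h. Detection reagent halts the reaction; luminescence measured after 20 min.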

[3] = biological target: Cytochrome P450 2C9 (Homo sapiens) (UniProt P11712); experiment: Cytochrome P450 Family 2 Subfamily C Member 9 (CYP2C9) small molecule antagonists: luciferase reporter qHTS assay (AID 1671198); further: nearly all actives have a fitted effect of over 50% in size; further: potency means the concentration at half of the fitted maximal effect
In short: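 CYP2C9 activity was measured with a P450-Glo proluciferin substrate. Enzyme–substrate mix was held with compound for 10 min at room temperature, then NADPH regeneration solution was added for 1 h at 37C. Luciferin product was read as luminescence.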

[4] = biological target: Cytochrome P450 1A2 (Homo sapiens) (UniProt P05177); experiment: Cytochrome P450 Family 1 Subfamily A Member 2 (CYP1A2) small molecule antagonists: luciferase reporter qHTS assay (AID 1671199); further: nearly all actives have a fitted effect of over 50% in size; further: potency means the concentration at half of the fitted maximal effect
In short: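 Steps: enzyme-substrate mix dispensed; test compounds and furafylline control pinned in; 10 min room temperature; NADPH regeneration solution added, 1 h; reaction stopped with luciferin detection reagent; luminescence read after 20 min.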

[5] = biological target: Voltage-gated inwardly rectifying potassium channel KCNH2 (Homo sapiens) (UniProt Q12809); experiment: Human Ether-a-go-go-Related Gene (hERG) channel small molecule antagonists: fluorescence cell-based qHTS assay (AID 1671200);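 further: hERG-expressing U2OS cells given a thallium stimulus after FluxOR II dye loading; series mostly up to about 77 µM; nearly all actives have a fitted effect of over 50% in size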
In short: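 Fluorescence at 540 nm emission (480 nm excitation) was recorded kinetically for 2 min at 1-second intervals once the thallium-containing stimulus reached cells previously loaded with FluxOR II dye.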

[6] = biological target: Cytochrome P450 3A4 (Homo sapiens) (UniProt P08684); experiment: Cytochrome P450 Family 3 Subfamily A Member 4 (CYP3A4) small molecule antagonists: luciferase reporter qHTS assay (AID 1671201); further: nearly all actives have a fitted effect of over 50% in size; further: potency means the concentration at half of the fitted maximal effect
In short: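 qHTS, 1536-well. CYP3A4 + proluciferin substrate, cpd 10 min RT → NADPH regen 1 h RT → detection reagent 20 min → luminescence (RLU). Ketoconazole positive control.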

[7] = biological target: Cytochrome P450 2C19 (Homo sapiens) (UniProt P33261); experiment: Cytochrome P450 Family 2 Subfamily C Member 19 (CYP2C19) small molecule antagonists: luciferase reporter qHTS assay (AID 1671197); further: nearly all actives have a fitted effect of over 65% in size; further: potency means the concentration at half of the fitted maximal effect
In short: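 Luminescent readout of CYP2C19 activity: luciferin product detected 20 min after adding detection reagent. Before that, compound and enzyme-substrate mix preincubated 10 min at room temperature; NADPH-regenerating system started a 1 h, 37C reaction. Ketoconazole as positive control.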

Nuclear receptor subfamily 1 group I member 2 (Homo sapiens), sequence (O75469 whole entry, looked up): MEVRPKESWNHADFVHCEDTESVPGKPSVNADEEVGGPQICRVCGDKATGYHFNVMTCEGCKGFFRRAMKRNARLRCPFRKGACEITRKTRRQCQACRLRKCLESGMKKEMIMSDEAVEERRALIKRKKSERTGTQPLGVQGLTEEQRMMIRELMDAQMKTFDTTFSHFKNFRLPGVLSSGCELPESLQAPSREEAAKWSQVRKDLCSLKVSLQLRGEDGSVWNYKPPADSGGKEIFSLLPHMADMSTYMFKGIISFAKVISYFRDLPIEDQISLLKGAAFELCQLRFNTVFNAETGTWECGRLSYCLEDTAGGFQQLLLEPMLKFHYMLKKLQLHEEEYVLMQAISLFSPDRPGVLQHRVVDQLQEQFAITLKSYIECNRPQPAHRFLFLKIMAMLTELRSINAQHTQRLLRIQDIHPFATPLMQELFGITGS
Cytochrome P450 2D6 (Homo sapiens), sequence (P10635 whole entry, looked up): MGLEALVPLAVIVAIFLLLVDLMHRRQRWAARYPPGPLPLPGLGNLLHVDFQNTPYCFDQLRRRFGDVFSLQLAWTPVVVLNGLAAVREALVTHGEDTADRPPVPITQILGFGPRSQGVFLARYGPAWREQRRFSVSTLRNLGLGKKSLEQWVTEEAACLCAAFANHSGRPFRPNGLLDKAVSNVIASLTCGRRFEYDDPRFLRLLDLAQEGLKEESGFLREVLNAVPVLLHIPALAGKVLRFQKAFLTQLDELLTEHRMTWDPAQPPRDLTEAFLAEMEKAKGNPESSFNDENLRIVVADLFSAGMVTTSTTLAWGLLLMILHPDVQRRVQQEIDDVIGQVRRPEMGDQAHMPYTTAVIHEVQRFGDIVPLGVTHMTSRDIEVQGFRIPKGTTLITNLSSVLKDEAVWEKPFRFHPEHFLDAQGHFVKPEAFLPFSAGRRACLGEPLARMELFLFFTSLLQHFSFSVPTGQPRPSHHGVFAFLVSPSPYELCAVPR
Cytochrome P450 3A4 (Homo sapiens), sequence (P08684 whole entry, looked up): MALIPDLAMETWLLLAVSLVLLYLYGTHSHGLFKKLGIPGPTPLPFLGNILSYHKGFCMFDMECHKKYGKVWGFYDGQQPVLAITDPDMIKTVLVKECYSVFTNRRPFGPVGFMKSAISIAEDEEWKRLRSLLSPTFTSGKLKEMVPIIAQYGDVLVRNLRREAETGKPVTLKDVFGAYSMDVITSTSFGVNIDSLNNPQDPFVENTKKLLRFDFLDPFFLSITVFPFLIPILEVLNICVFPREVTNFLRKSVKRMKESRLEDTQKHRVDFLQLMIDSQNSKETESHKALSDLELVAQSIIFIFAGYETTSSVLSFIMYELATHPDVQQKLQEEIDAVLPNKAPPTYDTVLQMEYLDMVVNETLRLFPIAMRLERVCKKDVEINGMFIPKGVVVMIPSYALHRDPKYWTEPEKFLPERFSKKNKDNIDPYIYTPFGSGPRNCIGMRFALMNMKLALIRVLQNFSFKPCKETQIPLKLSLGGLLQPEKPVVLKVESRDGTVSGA
Cytochrome P450 1A2 (Homo sapiens), sequence (P05177 whole entry, looked up): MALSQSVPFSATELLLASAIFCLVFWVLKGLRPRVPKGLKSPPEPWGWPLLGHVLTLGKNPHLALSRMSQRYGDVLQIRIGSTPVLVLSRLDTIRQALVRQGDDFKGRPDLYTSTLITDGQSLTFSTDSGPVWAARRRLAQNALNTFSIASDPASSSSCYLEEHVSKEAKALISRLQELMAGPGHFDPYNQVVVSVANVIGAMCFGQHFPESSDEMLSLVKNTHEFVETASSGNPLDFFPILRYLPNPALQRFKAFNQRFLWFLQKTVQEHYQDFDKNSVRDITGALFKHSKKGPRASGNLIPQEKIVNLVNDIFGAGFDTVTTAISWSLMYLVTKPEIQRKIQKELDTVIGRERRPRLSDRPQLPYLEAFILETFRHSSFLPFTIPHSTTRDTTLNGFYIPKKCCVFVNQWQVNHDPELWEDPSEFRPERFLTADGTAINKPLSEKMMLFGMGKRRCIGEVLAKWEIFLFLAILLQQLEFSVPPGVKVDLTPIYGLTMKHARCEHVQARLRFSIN
Cytochrome P450 2C9 (Homo sapiens), sequence (P11712 whole entry, looked up): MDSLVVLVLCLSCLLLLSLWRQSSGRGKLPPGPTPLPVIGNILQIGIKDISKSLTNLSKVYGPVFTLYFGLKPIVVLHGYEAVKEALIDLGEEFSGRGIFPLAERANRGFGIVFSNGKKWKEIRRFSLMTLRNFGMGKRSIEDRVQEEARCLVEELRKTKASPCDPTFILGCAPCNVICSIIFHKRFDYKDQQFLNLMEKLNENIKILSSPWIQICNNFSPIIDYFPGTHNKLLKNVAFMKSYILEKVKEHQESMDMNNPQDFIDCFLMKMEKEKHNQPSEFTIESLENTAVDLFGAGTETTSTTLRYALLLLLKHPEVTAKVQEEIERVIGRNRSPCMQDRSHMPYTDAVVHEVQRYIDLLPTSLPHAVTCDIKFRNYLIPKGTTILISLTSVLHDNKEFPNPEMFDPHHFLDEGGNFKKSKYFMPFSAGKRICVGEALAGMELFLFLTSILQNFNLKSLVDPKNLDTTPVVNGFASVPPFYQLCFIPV
Cytochrome P450 2C19 (Homo sapiens), sequence (P33261 whole entry, looked up): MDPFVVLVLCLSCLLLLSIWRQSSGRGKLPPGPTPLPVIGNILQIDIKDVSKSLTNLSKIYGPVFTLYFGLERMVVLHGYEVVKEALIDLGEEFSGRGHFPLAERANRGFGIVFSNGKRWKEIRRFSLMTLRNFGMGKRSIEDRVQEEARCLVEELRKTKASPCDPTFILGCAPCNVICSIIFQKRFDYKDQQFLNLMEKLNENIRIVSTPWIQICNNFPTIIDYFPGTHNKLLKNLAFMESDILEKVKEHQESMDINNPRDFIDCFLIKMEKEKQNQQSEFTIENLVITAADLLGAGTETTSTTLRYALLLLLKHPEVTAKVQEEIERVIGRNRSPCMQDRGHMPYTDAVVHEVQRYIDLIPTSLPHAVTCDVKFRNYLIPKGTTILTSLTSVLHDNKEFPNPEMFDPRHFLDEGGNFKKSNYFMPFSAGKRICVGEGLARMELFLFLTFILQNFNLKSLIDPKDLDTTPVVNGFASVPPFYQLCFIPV
Voltage-gated inwardly rectifying potassium channel KCNH2 (Homo sapiens), sequence (Q12809 whole entry, looked up): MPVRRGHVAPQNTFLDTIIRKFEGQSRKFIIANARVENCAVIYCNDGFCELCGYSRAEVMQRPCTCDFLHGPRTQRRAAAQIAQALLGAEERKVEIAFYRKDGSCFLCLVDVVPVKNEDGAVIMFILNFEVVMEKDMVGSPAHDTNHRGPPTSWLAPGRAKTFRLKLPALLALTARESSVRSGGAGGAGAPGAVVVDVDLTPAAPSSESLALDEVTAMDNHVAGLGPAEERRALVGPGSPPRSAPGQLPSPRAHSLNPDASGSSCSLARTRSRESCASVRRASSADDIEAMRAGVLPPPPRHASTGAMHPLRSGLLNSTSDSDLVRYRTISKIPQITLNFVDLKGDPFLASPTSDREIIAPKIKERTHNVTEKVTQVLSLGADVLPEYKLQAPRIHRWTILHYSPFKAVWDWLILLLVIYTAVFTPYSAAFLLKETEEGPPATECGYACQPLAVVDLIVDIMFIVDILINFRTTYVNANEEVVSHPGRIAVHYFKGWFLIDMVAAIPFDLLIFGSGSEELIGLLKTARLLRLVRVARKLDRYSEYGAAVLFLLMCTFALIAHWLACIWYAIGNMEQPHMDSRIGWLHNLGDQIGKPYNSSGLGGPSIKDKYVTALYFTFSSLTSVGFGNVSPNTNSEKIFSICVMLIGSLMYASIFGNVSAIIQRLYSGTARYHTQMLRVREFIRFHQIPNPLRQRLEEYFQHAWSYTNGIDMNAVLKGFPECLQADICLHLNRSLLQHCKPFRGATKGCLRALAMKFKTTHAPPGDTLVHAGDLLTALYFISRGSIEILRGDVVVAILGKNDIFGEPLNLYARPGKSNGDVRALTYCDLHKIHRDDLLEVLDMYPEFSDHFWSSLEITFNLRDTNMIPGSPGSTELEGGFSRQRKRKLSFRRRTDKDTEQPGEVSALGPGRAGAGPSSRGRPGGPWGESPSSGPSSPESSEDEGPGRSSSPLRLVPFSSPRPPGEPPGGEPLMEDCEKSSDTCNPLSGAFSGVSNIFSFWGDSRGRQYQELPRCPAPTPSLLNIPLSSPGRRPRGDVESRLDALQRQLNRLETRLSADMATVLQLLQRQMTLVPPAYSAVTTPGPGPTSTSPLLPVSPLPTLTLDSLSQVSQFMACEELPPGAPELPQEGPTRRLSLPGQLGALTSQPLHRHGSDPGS

O=C1CC[C@H](C(=O)N2CCCCC2)N1
Potency [1]: inactive
Potency [2]: inactive
Potency [3]: inactive
Potency [4]: inactive
Potency [5]: inactive
Potency [6]: inactive

CN[C@@H]1[C@@H](O)[C@@H](O[C@@H]2[C@H](O)[C@H](O[C@H]3OC(CN)=CC[C@H]3N)[C@@H](N)C[C@H]2N)OCC1(C)O (some centres not stated)
Potency [5]: inactive

C=CCOc1c(Br)cc(C(C)(C)c2cc(Br)c(OCC=C)c(Br)c2)cc1Br
Potency [2]: inactive
Potency [7]: 24.6 µM (active)
Potency [3]: inactive
Potency [4]: inactive
Potency [5]: inactive
Potency [6]: inactive

CN=C(NC#N)NCCSCc1csc(N=C(N)N)n1
Potency [5]: inactive

CCN(CCC#N)c1ccccc1
Potency [1]: inactive
Potency [7]: 8.94 µM (active)
Potency [4]: 31.7 µM (active)
Potency [5]: inactive
Potency [6]: inactive

Cc1cccc(NC(=S)N(C)C)c1
Potency [2]: inactive
Potency [7]: 79.6 µM (active)
Potency [3]: inactive
Potency [4]: 35.6 µM (active)
Potency [5]: inactive
Potency [6]: inactive

C=CCOCC(CO)(COCC=C)COCC=C
Potency [2]: inactive
Potency [7]: 0.717 µM (active)
Potency [3]: 7.17 µM (active)
Potency [4]: 25.5 µM (active)
Potency [5]: inactive
Potency [6]: 10.1 µM (active)

Cc1nc2ccccc2c(=O)o1
Potency [1]: inactive
Potency [6]: inactive

CC(=O)N1CCN(c2ccc(O)cc2)CC1
Potency [1]: inactive
Potency [4]: 24.5 µM (active)
Potency [6]: inactive

CCS(=O)(=O)CCn1c([N+](=O)[O-])cnc1C
Potency [5]: inactive

O=S(=O)(O)c1cc(O)ccc1O
Potency [5]: inactive

O=C(O)c1ccccc1C(=O)OCc1ccccc1
Potency [7]: inactive
Potency [4]: inactive
Potency [5]: inactive
Potency [6]: inactive

CN(C1CCCCC1)S(=O)(=O)c1ccccc1N
Potency [1]: 27.3 µM (active)
Potency [7]: 3.17 µM (active)
Potency [3]: 6.33 µM (active)
Potency [5]: inactive

SCCSCCS
Potency [2]: inactive
Potency [7]: inactive
Potency [3]: inactive
Potency [4]: inactive

CCC(C)(CCC(C)C)C(=O)[O-].CCC(C)(CCC(C)C)C(=O)[O-].[Zn+2] (configuration not stated)
Potency [2]: inactive
Potency [7]: 17.8 µM (active)
Potency [3]: 17.8 µM (active)
Potency [5]: inactive
Potency [6]: inactive

Cc1ncc([N+](=O)[O-])n1CC(O)CCl (configuration not stated)
Potency [5]: inactive

CC(=O)c1ccc(OCC(=O)N2CCCCC2)cc1
Potency [2]: inactive
Potency [3]: inactive
Potency [4]: inactive
Potency [5]: inactive

c1ccccc1
Potency [2]: inactive
Potency [7]: inactive
Potency [3]: inactive
Potency [4]: inactive
Potency [5]: inactive
Potency [6]: inactive

CCN(Cc1cccc(S(=O)(=O)O)c1)c1ccccc1
Potency [1]: inactive
Potency [3]: 17.8 µM (active)
Potency [4]: inactive
Potency [5]: inactive
Potency [6]: inactive

COc1cccc2sc(N)nc12
Potency [2]: 11.3 µM (active)
Potency [7]: 56.7 µM (active)
Potency [3]: inactive
Potency [4]: 22.6 µM (active)
Potency [5]: inactive
Potency [6]: 10.1 µM (active)
